# Test results as given in PubChem BioAssay (NCI).
# This is part of a sample that, as a whole, favours compounds with a hit. Of some 79,000 tested, about 15% had one in any assay. Activity calls are given as the source filed them. No stated cut-off is given here; in the data, active means growth inhibition above about 70%; inactive means the rest.
# Experiment: NCI Yeast Anticancer Drug Screen. Data for the mlh1 rad18 strain (AID 175)
# Conditions: S. cerevisiae mlh1 rad18 strain growth inhibition; at 50.0 µM; active compounds read high
# Procedure, shortened: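 Test agents were incubated with a yeast strain of defined genotype (DNA damage repair defect). Inhibition of growth was derived by comparison with vehicle-exposed cultures.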
row,SMILES,growth inhibition
1,Cc1ccccc1C1CCCCC1OS(C)(=O)=O (stereo not given),-11.1% (inactive)
2,N#CC(c1ccccc1)N(CCc1ccccc1)C(=O)c1ccc(C(=O)N(CCc2ccccc2)C(C#N)c2ccccc2)cc1 (stereo not given),-11.3% (inactive)
3,C=Cc1nnnn1C,10.8% (inactive)
4,C/C=C/C=C/C(=O)CCC1(C)OC(=O)C(C)=C1O (stereo not given),6.25% (inactive)
5,CC(CO)C1C[C@H](O)[C@@]2(C)CC(=O)C=C(CO)[C@@H]2C1 (stereo not given in full),-46% (inactive)
6,Cc1c(C)c(C(Cl)(Cl)Cl)c(C)c(C)c1Br,-7.3% (inactive)
7,COc1cc(C2C(Cl)C(=O)N2NC(=O)c2ccc(N)cc2)cc(Br)c1O (stereo not given),-11.2% (inactive)
8,COC(=O)c1ccc(N=NN(C)COC(C)=O)cc1,18.8% (inactive)
9,C=C1CCc2occ(C)c2C2C1C1=C(CC(C)C1=O)C1OC12C (stereo not given),10.2% (inactive)
10,Cc1n[nH]c2ccccc2c1=O,-9.95% (inactive)
11,c1ccc(C2=NC(c3ccccc3)(c3ccccc3)N=C2c2ccccc2)cc1,2.5% (inactive)
12,COC1(OC)C2(Cl)C(Cl)=C(Cl)C1(Cl)C1C=CC=CC12 (stereo not given),-35.3% (inactive)
13,COc1ccc(C=Nc2ccc(Cl)cc2)cc1,3.55% (inactive)
14,O=C(CCCN1CCC2(CC1)NC(=O)c1ccccc1O2)c1ccc(F)cc1,21.7% (inactive)
15,NC(Cc1ccc(B(O)O)cc1)C(=O)O (stereo not given),-4.05% (inactive)
16,CCN=C(c1ccccc1)N(O)c1ccccc1,-14.1% (inactive)
17,COC(=O)/N=c1\cc(N2CC=CCC2)nc(N)n1O,5.4% (inactive)
18,CC1(CO)CCCC2(C)C3=CC(=O)CCC3CCC12 (stereo not given),-3.15% (inactive)
19,CC(=O)OC(C)c1cc2c(s1)C(=O)c1sccc1C2=O (stereo not given),89.5% (active)
20,CCNC(=O)NS(=O)(=O)c1ccc(Sc2ccc(Cl)cc2)nc1,-0.4% (inactive)

row,SMILES,growth inhibition
1,Cc1cccc(N2CCN(S(C)(=O)=O)CC2)c1,5% (inactive)
2,N[C@H]1c2c(Cl)cccc2C(=O)[C@H]1O,-49.5% (inactive)
3,Cc1cccc2c(NCCC[N+](C)(C)[O-])c3c([N+](=O)[O-])ccc(C)c3nc12,43% (inactive)
4,CC(N)/C(N)=N/O (stereo not given),15% (inactive)
5,CN(CCO)CCC1COc2ccccc2O1 (stereo not given),1.25% (inactive)
6,CCCCC(SC(CC)(CC)C(N)=O)C(N)=O (stereo not given),-5.6% (inactive)
7,CC1CC2OC(=O)C(C)C2CC2(C)C(OC3OC(CO)C(O)C(O)C3O)OCCC12 (stereo not given),-49.7% (inactive)
8,CC1=N/C(=C/c2ccc3c(c2)OCO3)C(=O)O1,14% (inactive)
9,COc1ccc(C(=O)C[n+]2cc(Br)cc(Br)c2)cc1,-8.95% (inactive)
10,O=C(Nc1ccccc1)c1cc(S(=O)(=O)n2cc[nH]c2=O)c(S)cc1Cl,13.2% (inactive)
11,CCCCC1CCC(C(=O)O)=NC1 (stereo not given),-11.4% (inactive)
12,COC1OC(CO)C(O)C1O (stereo not given),-9.25% (inactive)
13,C=CC(O)C(O)C=C (stereo not given),17.2% (inactive)
14,NC(=O)c1cc(Cl)c(N)c(Cl)c1,-11.8% (inactive)
15,CC(C)(C)[N]=[V]([Cl])([Cl])[Cl],-10.1% (inactive)
16,COc1ccc(/C=C2/CSCC3=C2NC(=S)NC3c2ccc(OC)c(OC)c2OC)c(OC)c1OC (stereo not given),10.9% (inactive)
17,Cc1ccc(C(C)C)cc1O,32.4% (inactive)
18,Nc1nc2c(c(=O)[nH]1)C(c1ccc(Cl)cc1)C=C(c1ccccc1)N2 (stereo not given),-33.5% (inactive)
19,O=C(CCCC(=O)N/N=C/c1cc(Cl)ccc1[N+](=O)[O-])N/N=C\c1cc(Cl)ccc1[N+](=O)[O-],7% (inactive)
20,CC1=CC[C@](C)(O)[C@@]2(C)CC[C@H]3C(=C(C)C)C(=O)C[C@]3(C)C[C@H]12,17.5% (inactive)
